# “And” between values parts separate entries of the source, which are not always exact repeats. Equal values may be shown once. Inconclusive results are not listed. The source made the active and inactive calls. The call rests on the fitted dose curve.
# Experiment: qHTS Assay for Lipid Storage Modulators (AID 1519); on activity change, negative = inhibition: on the % scale 0 is the no-effect control and ±100 the full control effect
# Settings: Drosophila S3 cells, BODIPY lipid droplet/cell ratio, laser cytometry, cells loaded with oleic acid
# From the text: NIH Molecular Libraries Probe Production Centers Network [MLPCN]
# NIH Chemical Genomics Center [NCGC]
# Assay Submitter (PI): Beller, Mathias; Max-Planck-Institut fur Biophysikalische Chemie
# NCGC Assay Overview: Storing lipids as a reservoir for energy or the anabolism of elementary metabolites is a common feature of probably all cells and is conserved from bacteria to humans. The universal cellular lipid storage organelle is the so-called lipid storage droplet (LD). Although ubiquitous, LDs share a simple structure composed of a hydrophobic core that harbors the storage lipids, which is shielded by a droplet-specific phospholipid monolayer to which proteins are attached. The current model of LD biogenesis involves an incorporation of the lipid core into the membrane leaflets of the endoplasmic reticulum (ER) followed by a subsequent budding-like maturation of a LD, which ultimately pinches off. Once released, LD volume can increase by localized lipogenesis or fusion of existing droplets. Storage lipids are re-mobilized enzymatically by lipase activity. Lipase regulation in the adipocyte is heavily studied and involves multiple components including catecholamine signaling, the LD-associated proteins Perilipin and comparative gene identification-58 (CGI-58) and at least two lipases named hormone sensitive lipase (HSL) and adipocyte triglyceride lipase (ATGL). LD regulation outside of the adipocyte is poorly understood and only few components are known. However, there is an urgent need to learn more about ectopic fat depots as mislocalized storage of lipids, for example in the liver or muscle, is an eminent health problem associated with insulin resistance or the metabolic syndrome. We developed a laser-scanning cytometer assay to enable 1,536-well screening and combined the results of the small molecules screen with an RNAi database based on lipid storage.
# NCGC Assay Protocol Summary:
# We dispensed 4 uL of cells at 1.25 x 10^6 cells/mL into LoBase Aurora COC 1,536-well plates (black walled, clear bottom) with a bottle-valve solenoid-based dispenser (Aurora) to obtain 5,000 cells/well. Triacsin C (Sigma-Aldrich T-4540), an inhibitor of long-chain fatty acyl CoA synthetase that blocks synthesis of triglycerides, was used as a positive control for lipid under-storage. A total of 23 nL of compound solution of different concentrations were transferred to the assay plates using a Kalypsys pin tool equipped with a 1,536-pin array containing 10-nL slotted pins (FP1S10, 0.457-mm diameter, 50.8 mm long; V&P Scientific). One microliter of oleic acid (400 uM) was added, and the plate was lidded with stainless steel rubber gasket lined lids containing pinholes. […] Fluorescence was detected by excitation of the fluorophores with a 488-nm laser on an Acumen Explorer (TTP Lab Tech). The total intensity in channel 1 (500-530 nm) reflected lipid droplet accumulation. […] The ratio of the total intensity in PMT channel 1 over total intensity of channel 3 was also calculated. Percent activity was computed relative to an internal control (100% inhibited lipid droplet deposition due to the presence of 20 uM Triacsin C), which was added to 32 wells/plate.
# [1] = measured here: cell count channel max response
# [2] = measured here: lipid channel max response
Structure (SMILES),"activity change, negative = inhibition (at 25.7 µM (top of the series))",max response [1],max response [2],"activity change, negative = inhibition (at 57.5 µM (top of the series))"
COc1cc(C)nc(-n2nc(C)cc2OC)n1,-0.43% (inactive),-1.69%,-3.43%,–
Nc1ccc(C(=O)NCC(=O)O)cc1,-0.313% (inactive),-0.767%,0.146%,–
CCOc1ccc(NC(C)=O)cc1,-1.03% (inactive),1.01%,-4.32%,–
NS(=O)(=O)c1cc(C(=O)O)cc(N2CCCC2)c1Oc1ccccc1,-4.05% (inactive),-4.21%,-6.59%,–
CCN(CC)CCNC(=O)c1cc(Br)c(N)cc1OC,-3.04% (inactive),-6.94% and 12.8%,-8.36% and 21.9%,5.14% (inactive)
CCCCc1cc2ccccc2c(OCCN(C)C)n1,-1.95% (inactive),-12.7%,-12.3%,–
O=C(O)c1ccc(S(=O)(=O)N(Cl)Cl)cc1,–,17.1%,34.6%,9.84% (inactive)
CCN1CCCC(OC(=O)C(c2ccccc2)c2ccccc2)C1 (stereo not given),–,-5.03%,-14.3%,-10.7% (inactive)
CC(=O)NCCCCCC(=O)O,–,6.35%,14.8%,4.31% (inactive)
CC(=O)Nc1ccc(S(=O)(=O)Nc2ccc([N+](=O)[O-])cc2)cc1,–,4.05%,18.4%,7.58% (inactive)
COC(=O)C(c1ccccc1Cl)N1CCc2sccc2C1 (stereo not given),–,3.08%,15.9%,8.17% (inactive)
CN=C(N)NCCC[C@H](N)C(=O)O,–,-14.9%,-15.5%,0.0216% (inactive)
O=C1C(=O)c2ccccc2C(O)=C1C1CCC(c2ccc(Cl)cc2)CC1 (stereo not given),–,7.54%,21.8%,10.1% (inactive)

# — PubChem BioAssay (NCATS)
